Data published in PubChem BioAssay (NCATS).
Inconclusive results are not listed. Calls of active or inactive are those of the source. Unless noted, calls follow the shape of the dose curve; as a rule, active = well fitted curve in either direction with a large enough effect (not every such curve was filed as active); inconclusive = small, poorly fitted or top-dose-only effect, or another doubt; inactive = flat fitted curve, though single readings scatter.

Biological target: Cytochrome P450 1A2 (Homo sapiens) (UniProt P05177)
Sequence (P05177 whole entry, looked up): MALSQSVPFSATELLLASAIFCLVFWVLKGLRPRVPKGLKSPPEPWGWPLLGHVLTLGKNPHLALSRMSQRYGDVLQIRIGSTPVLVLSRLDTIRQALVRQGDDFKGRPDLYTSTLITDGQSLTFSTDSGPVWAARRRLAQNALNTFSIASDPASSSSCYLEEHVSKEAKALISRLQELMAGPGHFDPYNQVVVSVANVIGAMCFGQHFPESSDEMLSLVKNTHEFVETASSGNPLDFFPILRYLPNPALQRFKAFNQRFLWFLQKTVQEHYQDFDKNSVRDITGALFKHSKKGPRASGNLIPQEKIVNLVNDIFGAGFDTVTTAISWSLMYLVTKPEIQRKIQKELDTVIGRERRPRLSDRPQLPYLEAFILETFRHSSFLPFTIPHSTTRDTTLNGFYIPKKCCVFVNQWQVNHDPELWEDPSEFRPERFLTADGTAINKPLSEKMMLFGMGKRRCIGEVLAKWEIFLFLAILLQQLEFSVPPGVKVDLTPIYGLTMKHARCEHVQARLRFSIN
Assay: p450-cyp1a2 (AID 410; calls by dose curve; also: potency is read from the fitted curve at half-maximal effect;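 as to activity change, negative = inhibition: -100% = full effect of reference inhibitor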)
Details: recombinant CYP1A2, luciferin-ME demethylation, luminescence; series mostly up to 11.4 µM; activity change, negative = inhibition: at the top concentration
Method in brief: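 Human CYP1A2 (20nM) demethylated Luciferin-ME at its Km (100uM) in 100mM KPO4. After 10 min compound preincubation, NADPH regeneration ran the reaction 60 min at room temperature. Luciferin was read by luminescence, normalized to 57 uM furafylline.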

Row | SMILES | Potency | activity change, negative = inhibition
1 | Cn1ncc2c(NCCc3ccccc3)nc(Cl)nc21 | 2.51 µM (active) | 
2 | C/C(=N/Nc1ccc2ccccc2n1)c1ccccc1O | 1.58 µM (active) | 
3 | Nc1[nH]c(=S)[nH]c(=O)c1N=Nc1c(Br)cc(S(N)(=O)=O)cc1Br | 3.16 µM (active) | 
4 | COc1ccc(C[C@@H]2C(=O)N[C@H](C)C(=O)N(C)[C@@H]3Cc4ccc(cc4)Oc4cc(ccc4O)C[C@H](C(=O)N[C@@H](C)C(=O)N[C@H](C)C(=O)N2C)N(C)C3=O)cc1 |  | -16.4% (inactive)
5 | O=C(O)c1ccc(SSc2ccc(C(=O)O)cn2)nc1 | 3.16 µM (active) | 
6 | Cc1ccc(S(=O)(=O)Nc2cc(=O)[nH]c3c2CCC3)cc1 | 3.98 µM (active) | 
7 | BrC(c1cccc2ccccc12)c1cccc2ccccc12 | 1.26 µM (active) | 
8 | c1ccc(C[C@@H](Nc2cccnc2)c2ccccc2)cc1 | 0.2 µM (active) | 
9 | N=C(N)S[C@H]1c2ccccc2-c2cc([N+](=O)[O-])ccc21 | 0.158 µM (active) | 
10 | CC(C)(C)C(=O)[C@H]([C@@H](c1ccccc1)N1CCOCC1)N1CCOCC1 |  | -6.9% (inactive)
11 | O=C(O)CCc1nc(-c2ccccc2-n2cccc2)no1 |  | -17.3% [at 2.29 µM] (inactive)
12 | O=C(O)/C(=C\c1ccccc1)Cc1ccccc1 |  | -18.4% (inactive)
13 | O=S(=O)(O)c1cc(O)c2c(N=Cc3ccccc3O)cc(S(=O)(=O)O)cc2c1 |  | -23.7% [at 2.29 µM] (inactive)
14 | Cn1c(=S)c2[nH]c(SCc3cccnc3)nc2n(C)c1=O | 3.98 µM (active) | 
15 | CC(C)N1CCN(c2ccncc2S(=O)(=O)N2CCCCC2)CC1 |  | -17% [at 2.29 µM] (inactive)
16 | Cc1cc2c(cc1C)NC1=C(N2)O[C@H](c2c[nH]c3ccc(COc4ccccc4)cc23)C1=O | 2.51 µM (active) | 
17 | COc1cc(Cl)c(CC(=O)c2c[nH]c3ccccc23)cc1OC | 1 µM (active) | 
18 | Cc1ccc2c(c1)N[C@H](c1ccc(C(=O)O)cc1)c1cccn1-2 | 0.794 µM (active) | 
19 | COc1ccc2c(Cl)cc(NC(=S)Nc3ccccc3)nc2c1 | 0.398 µM (active) | 
20 | c1ccc2c(c1)-c1nc3ccccc3cc1[C@H]2N1CCOCC1 | 1.26 µM (active) | 
21 | Nc1cccc(OCc2nc(N)nc(N)c2-c2ccc(Cl)cc2)c1 | 0.158 µM (active) | 
22 | CC1=C/C(=C(/c2ccc(O)c(C)c2)c2ccccc2C(=O)O)C=CC1=O | 3.16 µM (active) | 
23 | N#C/C(=C\Nc1ccccn1)C(=O)c1ccco1 |  | -22.9% (inactive)
24 | Cn1c(=O)c2[nH]c(CCCCc3nc4c([nH]3)c(=O)n(C)c(=S)n4C)nc2n(C)c1=S |  | -13.8% [at 2.29 µM] (inactive)

System: not listed separately
Assay: NFAT Signaling Pathway (AID 444);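 also: carbachol stimulus at about its EC50 of 1 µM final; % is scaled to controls: 0 for no effect and ±100 for the full control effect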
Details: Jurkat NFAT-bla M1, carbachol, beta-lactamase ratio, 5 h; at 7.69 µM (top of the series) unless noted
Method in brief: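 Jurkat cells with NFAT-driven β-lactamase reporter and co-expressed M1 receptor, stimulated with carbachol (final 1 uM, ~EC50), compound titration, 5 h at 37 °C. CCF4 loaded 1 h at RT; 460/530 nm ratio gave %activity and AC50.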

Row | SMILES | activity change, negative = inhibition
25 | Cc1ccc(Nc2nnc(-c3ccc4c(c3)OCO4)o2)c(C)c1 | 1.57% (inactive)
26 | CN[C@@H](c1ccncc1)[C@@H](NC)c1ccncc1 | -1.07% (inactive)
27 | Cc1cnc(CNc2nc(-c3cccnc3)nc3ccccc23)cn1 | 0.457% (inactive)
28 | C(=N/Nc1nnc2c(n1)[nH]c1ccccc12)/c1cccnc1 | 1.85% (inactive)
29 | CC(C)[C@@H]1OC(=O)C=CC=CC=CC=CC=CC[C@@H](O)[C@H](C)[C@@H](O)C[C@H](O)C[C@H](O)C[C@H](O)C[C@H](O)C[C@H](O)C[C@H](O)C=C[C@@H]1C | 9.95% (inactive)
30 | COc1ccc2c(c1)Cc1cc(N=[N+]([O-])c3ccc4c(c3)Cc3cc(OC)ccc3-4)ccc1-2 | -17.3% (inactive)
31 | Nc1nc(SC/C=C\c2ccccc2)c2[nH]cnc2n1 | 24.8% (inactive)
32 | O=C(CC(=O)c1ccncc1)c1ccccc1 | 13.8% (inactive)
33 | O=c1oc2cc(N=Cc3ccc4c(c3)OCO4)ccc2c2ccccc12 | 12.7% (inactive)
34 | CSC1(SC2=NCCN2)SC2(NCCN2)S1 | -0.372% (inactive)
35 | O[C@@H](C1=C/C(=C\c2ccncc2)c2ccccc21)c1ccncc1 | -26.9% (inactive)
36 | Nc1nc(SCCc2ccccc2)c2[nH]cnc2n1 | 15.6% (inactive)
37 | Nc1nc(SCc2ccccc2[N+](=O)[O-])c2[nH]cnc2n1 | 14.4% (inactive)
38 | O=S(=O)(c1cnccc1N1CCN(CCO)CC1)N1CCCC1 | 4.17% (inactive)
39 | COc1ccc(Oc2ncc3nc(C)c(=O)n(-c4ccc(OC)cc4)c3n2)cc1 | -15.1% (inactive)
40 | Cn1ncc2c(NCCc3ccccc3)nc(Cl)nc21 | 2.58% (inactive)
41 | C/C(=N/Nc1ccc2ccccc2n1)c1ccccc1O | 2.32% (inactive)
42 | Nc1[nH]c(=S)[nH]c(=O)c1N=Nc1c(Br)cc(S(N)(=O)=O)cc1Br | -0.337% (inactive)
43 | COc1ccc(C[C@@H]2C(=O)N[C@H](C)C(=O)N(C)[C@@H]3Cc4ccc(cc4)Oc4cc(ccc4O)C[C@H](C(=O)N[C@@H](C)C(=O)N[C@H](C)C(=O)N2C)N(C)C3=O)cc1 | -132% (active)
44 | O=C(O)c1ccc(SSc2ccc(C(=O)O)cn2)nc1 | 5.74% (inactive)

Row | SMILES | activity change, negative = inhibition
45 | Cc1ccc(S(=O)(=O)Nc2cc(=O)[nH]c3c2CCC3)cc1 | 9.14% (inactive)
46 | BrC(c1cccc2ccccc12)c1cccc2ccccc12 | -5.96% (inactive)
47 | c1ccc(C[C@@H](Nc2cccnc2)c2ccccc2)cc1 | -11.2% (inactive)
48 | N=C(N)S[C@H]1c2ccccc2-c2cc([N+](=O)[O-])ccc21 | -0.855% (inactive)
49 | CC(C)(C)C(=O)[C@H]([C@@H](c1ccccc1)N1CCOCC1)N1CCOCC1 | 16.7% (inactive)
50 | O=C(O)CCc1nc(-c2ccccc2-n2cccc2)no1 | 8.59% (inactive)
51 | O=C(O)/C(=C\c1ccccc1)Cc1ccccc1 | 3.67% (inactive)
52 | O=S(=O)(O)c1cc(O)c2c(N=Cc3ccccc3O)cc(S(=O)(=O)O)cc2c1 | 8.24% (inactive)
53 | Cn1c(=S)c2[nH]c(SCc3cccnc3)nc2n(C)c1=O | 0.274% (inactive)
54 | CC(C)N1CCN(c2ccncc2S(=O)(=O)N2CCCCC2)CC1 | -81.6% (active)
55 | Cc1cc2c(cc1C)NC1=C(N2)O[C@H](c2c[nH]c3ccc(COc4ccccc4)cc23)C1=O | 2.39% (inactive)
56 | COc1cc(Cl)c(CC(=O)c2c[nH]c3ccccc23)cc1OC | 26.5% (inactive)
57 | Cc1ccc2c(c1)N[C@H](c1ccc(C(=O)O)cc1)c1cccn1-2 | -7.71% (inactive)
58 | COc1ccc2c(Cl)cc(NC(=S)Nc3ccccc3)nc2c1 | 12.1% (inactive)
59 | c1ccc2c(c1)-c1nc3ccccc3cc1[C@H]2N1CCOCC1 | -6.28% (inactive)
60 | Nc1cccc(OCc2nc(N)nc(N)c2-c2ccc(Cl)cc2)c1 | -4.61% (inactive)
61 | CC1=C/C(=C(/c2ccc(O)c(C)c2)c2ccccc2C(=O)O)C=CC1=O | -5.21% (inactive)
62 | N#C/C(=C\Nc1ccccn1)C(=O)c1ccco1 | 2.59% (inactive)
63 | Cn1c(=O)c2[nH]c(CCCCc3nc4c([nH]3)c(=O)n(C)c(=S)n4C)nc2n(C)c1=S | -2.84% (inactive)
